Screening data from PubChem BioAssay.
Sampled rows, rich in hits. Any-hit rate of the full collection: about 4.8%.
SMARCA2 activ – increases SMARCA2 function in MMTV reporter cells; hit rate 1% among 370,000; activation, % at 9.1 µM; MG213 cells, MMTV-luciferase reporter, dexamethasone, overnight; in the data active means activation above about 7.8%;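 further: 0% = vehicle wells and 100% = reference activator wells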
hcDAF-12 act – activators of H. contortus DAF-12 nuclear receptor | HEK293 hcDAF-12 lit1-tk-luc reporter, luminescence; 0% DMSO, 100% Δ7-dafachronic acid | activation, % at 6.8 µM | hit rate 1.4% among 370,000;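 active means activation above the mean of all tested compounds plus 3 SD, cut at about 5.5% in these data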;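 further: 100% = response to 3 µM Δ7-dafachronic acid high control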
hgDAF-12 ag – agonists of H. glycines DAF-12 nuclear receptor; hit rate 1.8% among 370,000; HEK293 GAL4-hgDAF12 UAS-luciferase reporter, agonist luminescence; normalized to butyrate control; activation, % at 6.8 µM;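 active means activation above a cutoff set at the mean of all screened compounds plus 3 SD, cut at about 10% in these data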;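 further: 0% = DMSO wells and 100% = sodium butyrate wells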
DAX1 inh-1 – blocks DAX1 repression of SF-1 activated StAR promoter; HEK293T StAR-luciferase reporter, SF-1/DAX-1 repression relief; AID 652010; inhibition, % at 6.8 µM; hit rate 1.1% among 370,000;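 active means inhibition above the mean over all tested compounds plus 3 SD, cut at about 3.6% in these data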;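 further: 0% = DAX-1 cells with DMSO and 100% = cells lacking DAX-1 with DMSO; higher inhibition means more luminescence from relief of DAX-1 repression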
ssDAF12 agonist – activators of S. stercoralis DAF-12 nuclear receptor. HEK293 ssDAF-12/GRIP1 lit1-tk-luc reporter, luminescence; % of 3 µM dafachronic acid response. activation, % at 6.8 µM. hit rate 1% among 370,000;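 active means activation above the mean over all tested compounds plus 3 SD, cut at about 0.9% in these data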;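 further: 0% = DMSO-only wells and 100% = 3 µM delta7-dafachronic acid wells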
DAX1 inh-2 – inhibits human nuclear receptor DAX1; P51843; HEK293 Gal4-DAX1 luciferase reporter, luminescence; inhibition, % at 6.75 µM; hit rate 0.99% among 340,000;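 active means inhibition above the mean over all tested compounds plus 3 SD, cut at about 4.2% in these data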;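 further: 0% = DAX1-transfected cells with DMSO and 100% = empty-vector control cells with DMSO; inhibition shows as a rise in luminescence from relieved DAX1 repression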
LXRb hcDAF ctr – counter-screen for hcDAF-12 agonists: agonists of human LXR-beta; AID 743027; 3,400 tested, under 10 active; HEK293 Gal4-LXR tk-luc reporter, luminescence, 24 h; normalized: DMSO 0%, positive control 100%; activation, % at 6.8 µM; shares compounds with hcDAF-12 act;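 active means mean percent activation of the reporter above a cutoff set as the average over tested compounds plus their standard deviation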
Target sequence (P55055 whole entry, looked up, the tested form may be a part): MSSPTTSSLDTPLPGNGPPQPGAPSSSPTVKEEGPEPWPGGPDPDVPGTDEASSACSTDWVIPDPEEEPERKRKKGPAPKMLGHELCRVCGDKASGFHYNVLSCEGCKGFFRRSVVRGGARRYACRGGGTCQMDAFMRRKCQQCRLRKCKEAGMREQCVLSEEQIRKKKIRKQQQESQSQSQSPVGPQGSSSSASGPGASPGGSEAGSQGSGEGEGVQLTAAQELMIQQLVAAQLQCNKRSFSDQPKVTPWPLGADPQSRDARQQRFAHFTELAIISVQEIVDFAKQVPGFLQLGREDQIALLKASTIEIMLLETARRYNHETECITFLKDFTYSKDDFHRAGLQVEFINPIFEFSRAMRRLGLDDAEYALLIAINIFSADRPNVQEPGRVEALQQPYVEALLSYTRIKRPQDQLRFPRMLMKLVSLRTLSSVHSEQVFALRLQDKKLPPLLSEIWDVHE
hcDAF12 conf – confirmation of H. contortus DAF-12 agonists | activation, % at 6.8 µM | shares compounds with hcDAF-12 act | AID 743032 | HEK293 hcDAF-12 lit1-tk-luc reporter, luminescence; % of Δ7-dafachronic acid response | hit rate 61% among 3,400;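 active means mean activation across triplicate tests above the threshold derived from the earlier primary screen, cut at about 5.5% in these data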;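 further: 0% = DMSO only wells and 100% = 3 µM Δ7-dafachronic acid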
Numbers without * were called inactive; . = no result given.

SMILES	SMARCA2 activ	hcDAF-12 act	hgDAF-12 ag	DAX1 inh-1	ssDAF12 agonist	DAX1 inh-2	LXRb hcDAF ctr	hcDAF12 conf
O/N=C(\COc1ccccc1O)c1ccccc1	-1.1	-0.1	-0.2	-0.3	-1.3	-0.7	.	.
C/C(=N\Nc1nc2ccccc2[nH]1)c1ccc(C)o1	2.8	7.5*	7.8	1.0	2.2*	0.5	0.5	8.6*
COc1cc(S(=O)(=O)n2c(C)nc3ccccc32)ccc1F	-1.6	-0.9	4.1	-0.6	-1.1	1.5	.	.
O=C(Nc1ccccc1)c1cnc2ccccc2n1	6.6	7.5*	10.6*	2.1	1.1*	-0.6	0.7	7.4*
Cc1cc(C)nc(NC(=O)c2cc3ccccc3o2)n1	-1.2	0.2	3.0	0.1	-1.0	0.8	.	.
COC(=O)c1c(-c2ccc(OC)cc2)c2c(c3c4cc(OC)ccc4n(C(=O)c4ccccc4)c13)C(=O)N(C)C2	-2.8	-0.6	-1.2	-2.4	-1.2	.	.	.
COc1ccc(S[C@]2(C(=O)N3CCN(C(C)=O)CC3)CC(=O)N[C@@H]2c2ccc(OC)cc2)cc1	-4.1	0.3	-1.2	-0.3	-1.5	.	.	.
CC(=O)Nc1cccc(N/C=C(\C=O)c2nc3ccccc3o2)c1	1.9	9.6*	6.9	0.9	1.0*	2.0	0.4	9.4*
C[C@@H]1CCCN1c1cccc2c1S(=O)(=O)N1CC[C@@H](C1)O2	-2.5	-2.0	0.2	-1.1	-1.3	.	.	.
CN(C)c1ccc(S(=O)(=O)NCC(=O)N2CCN(S(=O)(=O)c3cccc(F)c3)CC2)cc1[N+](=O)[O-]	-3.4	-0.3	-2.0	0.8	-1.3	0.4	.	.
CCOC(=O)C1CCCN(C(=O)c2cc(-c3ccc(C)cc3)on2)C1 (configuration not stated)	-3.1	-0.6	-2.0	0.0	-1.6	-0.2	.	.
COc1cc2ccccc2cc1C(=O)Nc1nccs1	1.2	10.0*	10.6*	0.5	1.4*	0.8	0.6	10.8*
Cc1ccccc1C(=O)NNC(=O)c1ccoc1C	-1.9	-1.2	2.0	0.0	-1.2	1.8	.	.
CCOC(=O)c1ccc2c(c1)NCc1cccc(OC)c1O2	6.3	6.6*	13.0*	1.3	1.1*	1.5	0.8	7.9*
O=S1(=O)c2c(cccc2N2CC[C@@H](O)C2)OCCCN1C1CC1	-1.9	-0.6	1.6	-0.9	-0.6	.	.	.
Cc1cc(C)nc(SCC(=O)NN)n1	-2.0	0.1	-1.5	0.8	-0.9	-0.3	.	.
COc1ccc(C)c2sc(=NC(=O)c3ccccc3)n(C)c12	1.0	10.0*	3.5	2.4	0.4	1.0	1.9	13.2*
Cc1ccsc1/C=C1\CCc2ccccc2C1=O	4.9	12.1*	9.6	3.4	1.4*	-3.1	1.6	14.0*
CCC(=O)N(CC)Cc1cc(=O)[nH]c2ccccc12	0.2	6.8*	5.1	0.7	0.2	2.6	-0.1	4.2
C/C(=N\NC(=O)c1ccccc1O)C1C(=O)c2ccccc2C1=O	4.9	6.9*	10.3	2.5	-0.1	1.5	0.4	2.8
Cc1cccc2c(N=Nc3ccccc3)c(O)[nH]c12	3.3	14.2*	21.9*	2.4	4.4*	5.4*	2.1	21.0*
CC(=O)N(CCCc1ccc(C(C)(C)C)cc1)CCCN(C)C	-1.2	0.0	-1.5	-0.1	-1.1	0.4	.	.
O=C(N/N=C\c1cn[nH]c1-c1ccccc1)c1cccnc1	4.3	2.2	1.3	0.8	-0.6	-0.1	.	.
CNC(=O)CSc1ncnc2c1cnn2-c1ccccc1	2.8	7.4*	3.2	0.1	-0.8	0.2	0.0	2.7
